# Results as given in PubChem BioAssay AID1578 (Sanford-Burnham Center for Chemical Genomics, 2009).
# The campaign covered roughly 290,000 compounds. About 3,000 (1%) were called active. The full list was thinned out, with actives kept by preference. Unmarked numbers belong to inactive results. No stated cut-off is given here; in the data, active means inhibition mostly above about 36% (no sharp cut-off); inactive means mostly below about 34%.
# Assay: NOD1 signaling inhibitors, primary screen, cell-based, luminescence, uHTS (AID 1578);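 further: HEK-293T reporter cells stimulated with the NOD1 agonist gamma-tri-DAP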
# Details: NOD1-driven NF-kB luciferase reporter cells, at 4 µM, hits give high values
row,Structure (SMILES),inhibition
1,N#C/C(=C\C=C\c1ccccc1)C(=O)N1CCCC1,23.1%
2,O=C(c1ccc(Cl)c([N+](=O)[O-])c1)N1CCN(c2ccccn2)CC1,-1.9%
3,O=C(NCC(O)c1ccc([N+](=O)[O-])cc1)Nc1ccccc1 (stereo not drawn),-4.6%
4,O=C(NC1CCCN(Cc2ccc(Cl)cc2)C1)c1c(F)cccc1F (stereo not drawn),-4.9%
5,O=C(c1ccccc1)c1cncc(Br)c1,-4.9%
6,O=C(Nc1ccc(OC(F)(F)F)cc1)Nc1cccc([N+](=O)[O-])c1,75.1% (active)
7,Cc1ccc(S(=O)(=O)c2nc(S(C)(=O)=O)sc2N2CCCCCC2)cc1,32.4%
8,CCOc1cc(C(C(=O)NCC2CCCO2)N(C(=O)Cn2nnc3ccccc32)c2ccccc2C(C)=O)ccc1O (stereo not drawn),-47.9%
9,CC(C)[C@H](NC(=O)N1CCn2c1nc1ccccc12)C(=O)N[C@H](C(=O)O)c1ccccc1,68.4% (active)
10,O=S(=O)(Nc1ccc(N2CCOCC2)cc1)c1cccs1,-20.1%
11,COc1ccc(NC(=O)CSc2ccc(-c3sc(C)nc3C)nn2)cc1OC,-3.5%
12,CCOC(=O)CSc1ccc2nnc(-c3ccccc3)n2n1,-21.3%
13,CC(=O)N1c2ccc(S(=O)(=O)N3CCC(C(=O)Nc4ccccn4)CC3)cc2CC1C (stereo not drawn),-41.4%
14,Nc1c(C(=O)c2ccccc2)sc(Nc2ccccc2)c1S(=O)(=O)c1ccccc1,52.2% (active)
15,CCOC(=O)CC1C(=O)NCCN1C(=O)COc1ccc(C(C)(C)C)cc1 (stereo not drawn),-17.7%
16,COC(=O)c1ccc(N/N=C/c2cc([N+](=O)[O-])cc(OC)c2O)cc1,-49.6%
17,CC(C)NC(=O)C1CCN(C2CCN(C(=O)c3cc4c(s3)CCCCC4)CC2)CC1,-13.9%
18,CC(=O)CSc1nnc2c3ccccc3nc(C(C)(C)C)n12,-19.2%
19,CCC(=O)N1CCN(c2nc(-c3ccc(Cl)cc3)cs2)CC1,-12.7%
20,Cc1ccc(C)c(N2CCN(CCCNC(=O)Cn3cc4c(n3)CCC(C)C4)CC2)c1 (stereo not drawn),-16.2%
21,O=C(O)c1cc(-c2ccco2)nc2cc3ccccc3cc12,-6.3%
22,C/C(=N\NC(=O)C1(C)CC1(Br)Br)c1ccc(NC(=O)c2ccc(C)o2)cc1 (stereo not drawn),13.4%
23,COC(=O)C(Cc1c[nH]c2ccccc12)NC(=O)CNC(C)=O (stereo not drawn),6.8%
24,COc1ccc(-c2nnc(Nc3nc4c(OC)cccc4s3)o2)cc1,-20.8%
25,O=C(NCc1ccc(F)cc1)N1CCN(S(=O)(=O)c2ccccc2F)CC1,-20.3%
26,COC(=O)c1ccc2nc(-c3ccc4c(c3)OCO4)cn2c1,68.3% (active)
27,O=C(c1ccccc1)N1CCC(c2nc(-c3ccc(S(=O)(=O)N4CCOCC4)cc3)no2)CC1,18.2%
28,COc1ccc(CCNC(=O)CCn2c(SCC#N)nc3ccccc3c2=O)cc1OC,10.3%
